Many of the other results were omitted from the sample, so hits are more common in it than they were.
TDP1 cell noCPT = qHTS for Inhibitors of human tyrosyl-DNA phosphodiesterase 1 (TDP1): qHTS in cells in absence of CPT. DT40 Tdp1-/- hTDP1 cells, no CPT, ATP luminescence, 48 h. Potency, µM (series often up to 46.2 µM), without a hit: at the highest dose activity change, negative = growth inhibition, actives largely listed as inhibitors. 15% of 420,000 active. AID 686978, 2013; also: potency is read from the fitted curve at half-maximal effect; nearly all actives have a fitted effect of over 55% in size
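Stably hTDP1-transfected Tdp1-null chicken DT40 cells were treated with library compounds minus camptothecin and grown for at least 48 hr at 37 °C, after which cellular ATP was quantified by luminescence.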
TDP1 cell CPT = growth inhibition of DT40 Tdp1-/-;hTDP1 cells with camptothecin (screen for TDP1 inhibitors); chicken DT40 Tdp1-/-;hTDP1 cells + 20 nM CPT, ATP luminescence, 48 h; Potency, µM (titrated, usually from 46.2 µM), for the others: at the highest dose activity change, negative = growth inhibition, usual class: inhibitors; 12% of 420,000 active; also: potency is read from the fitted curve at half-maximal effect; nearly all actives have a fitted effect of over 55% in size
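Cell growth measured by CellTiter-Glo luminescence after a minimum 48 h, 37 C compound exposure with 20 nM CPT in Tdp1-knockout DT40 cells stably expressing hTDP1, seeded 400/well; qHTS titration format.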
ALOX12 inh = blocks human arachidonate 12S-lipoxygenase. P18054. purified 12hLO, xylenol orange hydroperoxide absorbance. Potency, µM (top dose mostly 108 µM), without a hit: at the highest dose activity change, negative = inhibition, most hits filed as inhibitors. 1.1% of 580,000 active; also: potency is read from the fitted curve at half-maximal effect
Target sequence (P18054 whole entry, looked up): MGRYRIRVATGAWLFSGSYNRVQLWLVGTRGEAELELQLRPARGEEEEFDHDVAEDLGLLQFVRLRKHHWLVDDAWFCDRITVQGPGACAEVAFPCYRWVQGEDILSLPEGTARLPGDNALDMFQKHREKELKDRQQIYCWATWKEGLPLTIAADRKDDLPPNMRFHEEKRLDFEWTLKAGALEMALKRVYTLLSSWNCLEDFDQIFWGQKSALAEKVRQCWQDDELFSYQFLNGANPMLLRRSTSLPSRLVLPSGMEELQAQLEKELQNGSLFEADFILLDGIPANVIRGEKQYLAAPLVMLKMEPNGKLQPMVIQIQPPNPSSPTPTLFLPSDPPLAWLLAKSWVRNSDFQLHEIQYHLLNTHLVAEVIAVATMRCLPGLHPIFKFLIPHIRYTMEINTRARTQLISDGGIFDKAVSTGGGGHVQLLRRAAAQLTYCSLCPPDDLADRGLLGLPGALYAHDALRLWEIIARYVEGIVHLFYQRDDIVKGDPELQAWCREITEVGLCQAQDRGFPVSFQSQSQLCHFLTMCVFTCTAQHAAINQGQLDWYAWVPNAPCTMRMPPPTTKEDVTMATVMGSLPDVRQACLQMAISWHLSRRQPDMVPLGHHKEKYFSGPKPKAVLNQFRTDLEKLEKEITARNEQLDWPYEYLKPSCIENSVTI
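Hydroperoxide product was detected by ferrous iron/xylenol orange as the 573 to 405 nm absorbance ratio. Arachidonic acid at 40 uM (final) was turned over for 30 min at room temperature by 150 nM human 12hLO, pH 7.0 Hepes buffer, after 15 min compound preincubation.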
HT1080 IDH1KD tx = kills HT-1080 cells with IDH1 knockdown; Potency, µM (top dose mostly 46.1 µM), for the others: at the top dose activity, negative = toxicity, actives largely listed as cytotoxic; HT-1080 IDH1 knockdown viability, ATP luminescence, 48 h; 2% of 360,000 active; AID 686971;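 also: potency is read from the fitted curve at half-maximal effect; 0% = DMSO wells and -100% = cell-free medium wells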
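Knockdown cells (IDH1KD HT-1080) received compounds 2 h after plating at 750 cells/well and were kept 48 h at 37 °C in 5% FBS RPMI. A CellTiter-Glo luminescence read gave % activity for curve fitting.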
IL-1B inflam inh = blocks inflammasome-driven IL-1 beta release; 4.7% of 360,000 active; THP-1 LPS/ATP IL-1B secretion, AlphaLISA, 16 h; active compounds read low; activity change, % at 57.5 µM; in the data active = activity change below about -50%; inconclusive = mostly about -30% to -49%
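THP-1 cells pretreated 1 hr with compounds (up to 57.5 uM final), then stimulated with LPS (250 ng/mL final) plus ATP (1.25 mM final); secreted IL-1B measured by AlphaLISA after 16 hr, decreased signal indicating inhibition.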
HT1080-NT tox = kills 2HG-producing HT-1080-NT fibrosarcoma cells; HT-1080-NT fibrosarcoma viability, CellTiter-Glo ATP luminescence, 48 h; 1.6% of 360,000 active; Potency, µM (series often up to 46.1 µM), for the others: at the top dose activity, negative = less viability, usual class: cytotoxic;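 also: NT is the 2HG producing partner of a matched IDH1 knockdown line; potency is read from the fitted curve at half-maximal effect; 0% = DMSO-treated cells and -100% = media-only wells without cells; nearly all actives have a fitted effect of over 55% in size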
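Viability by CellTiter-Glo luminescence after 48 h compound exposure at 37C of HT-1080-NT cells (750/well, RPMI, 5% FBS). % activity scaled between DMSO wells and medium-only wells, then curve-fitted and categorized by curve class.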
* hit, by the source's call; ? = inconclusive; nt = no result given; [ ] = dose if it differs, or a comment. Unless noted, calls follow the shape of the dose curve; as a rule, active = well fitted curve in the direction sought with a large enough effect; inconclusive = small, poorly fitted or top-dose-only effect, or another doubt; inactive = no such curve, though single readings can be large; an effect the other way counts as inactive or inconclusive. Unless noted, % is scaled to controls: 0 for no effect and ±100 for the full control effect.

SMILES | TDP1 cell noCPT | TDP1 cell CPT | ALOX12 inh | HT1080 IDH1KD tx | IL-1B inflam inh | HT1080-NT tox
CC(=O)N(c1ccc(N(C(C)=O)S(=O)(=O)c2ccccc2)cc1)S(=O)(=O)c1ccccc1 | ? | -11.6% | 1.7% | ? | -1.8 | -24.4%
CCCC(=O)Nc1ccc2oc(-c3ccc(F)cc3)nc2c1 | nt | nt | -5.7% | nt | nt | nt
O=C(Cn1ncn2c(cc3ccccc32)c1=O)NCCCc1ccccc1 | -8.3% | -14.9% | nt | 1.3% | 0.0 | 6.1%
COc1ccc(C(C)=O)cc1Cn1c(C)c(C(=O)NCc2cccc(C)c2)sc1=O | ? | ? | 14.5% | 5.8% | -78.5* | 5.4%
COc1cc(OC)c(NC(=O)c2cc3ccccc3cc2O)cc1Cl | ? | 10.3µM* | -10.0% | -8.7% | -78.2* | -11.1%
COc1ccc(CC(=O)NNC(=S)NC(=O)c2cc(OC)c(OC)c(OC)c2)cc1 | 7.31µM* | 9.2µM* | ? | ? | 21.0 | ?
CC(C)c1ccc(NC(=O)Cn2c(=O)n(CC3CCC(C(=O)NCCc4ccccc4)CC3)c(=O)c3ccccc32)cc1 (stereo unspecified) | 14.6µM* | 16.4µM* | -18.9% | nt | nt | nt
COCc1ccc(CNC(=O)CC(C)C)cc1 | nt | nt | 21.1% | nt | nt | nt
CC1CCCCC1NC(=O)COC(=O)c1c2c(nc3ccccc13)/C(=C\c1ccco1)CC2 (stereo unspecified) | 23.1µM* | 29.1µM* | 15.8µM* | -5.9% | ? | -20.0%
COc1ccc(-n2cc(CNCC3CCOCC3)c(-c3cccc(F)c3)n2)cc1 | 16.4µM* | ? | -12.4% | -27.6% | -55.8* | ?
CN(CC(=O)N1CCN(Cc2ccccc2)CC(O)C1)C1CCCC1 (stereo unspecified) | nt | nt | 17.3% | nt | nt | nt
CC1=C[C@@H](CN)[C@H](C(C)C)C[C@H]1Cc1nc2ccc(C)cc2[nH]1 | nt | nt | -2.1%[176 µM] | nt | nt | nt
COc1cc(Nc2ccn3nc(-c4ccc(F)cc4)cc3n2)cc(OC)c1OC | ? | ? | 15.2% | 0.0% | -68.5* | -16.0%
CCCCN(Cc1ccccc1)c1ccc(C(=O)O)cc1NS(=O)(=O)c1ccc(C(C)=O)cc1 | nt | nt | 5.62µM* | nt | nt | nt
O=C(CNC(=O)OCc1ccccc1)NCC(=O)N1CCCC1C(=O)OCc1ccccc1 (stereo unspecified) | -21.5% | ? | 434.7% | -14.7% | -88.5* | -0.8%
C=CC[C@@H](CC(=O)N[C@@H](CO)Cc1ccccc1)C(=O)N[C@@H](COC(=O)[C@@H](CC=C)Cc1ccc(F)cc1)Cc1ccccc1 | ? | -19.2% | 0.2% | 0.7% | -2.1 | -8.6%
Cc1csc(NC(=O)CSc2nnc(Cn3c(=O)sc4ccccc43)n2-c2ccccc2)n1 | -99.8% | 7.31µM* | 379.0% | -6.6% | ? | -2.3%
COC(=O)CNC(c1ccccc1)c1cc(Br)ccc1N (stereo unspecified) | ? | -19.8% | 9.8% | 3.9% | 30.4 | -5.9%
COc1ccc2[nH]c3c(c2c1)CCN1C(=O)C(CC(=O)NCCN2CCOCC2)C[C@H](C(=O)N2CCCCC2)[C@@]31CCc1ccccc1 (stereo partly specified) | ? | ? | 0.5% | 5.4% | 3.4 | 12.7%
CCOC(=O)c1cc(CC)sc1NC(=O)c1cc([N+](=O)[O-])ccc1N1CCOCC1 | 1.3µM* | 3.66µM* | 0.0% | ? | 72.5 | ?
Cc1ccc(C(=O)OCC(=O)c2c[nH]c3ccccc23)cc1 | 0.3% | -2.1% | -10.1% | -9.9% | 39.9 | -10.2%
COCCNCC1C(Oc2ccc(Cl)cc2)C(=O)N1c1ccccc1C (stereo unspecified) | ? | ? | -3.7% | -2.4% | -17.0 | -0.1%
CN(C)C[C@@H]1CN(c2ncccn2)C[C@H]1NC(=O)Cc1cccc(F)c1 | nt | nt | 14.8% | nt | nt | nt
CC(C)C(=O)NC(Nc1cccc2ccccc12)C(Cl)(Cl)Cl (stereo unspecified) | nt | nt | 11.2µM* | nt | nt | nt
CCC(Oc1ccccc1)C(=O)Nc1ccc2oc(C)nc2c1 (stereo unspecified) | nt | nt | -7.3% | nt | nt | nt
SMILES | TDP1 cell noCPT | TDP1 cell CPT | ALOX12 inh | HT1080 IDH1KD tx | IL-1B inflam inh | HT1080-NT tox
O=C(c1ccncc1)N1CCC2(CC1)CN(c1ccccc1)C2 | ? | 16.4µM* | -24.3%[57.4 µM] | nt | nt | nt
CC1Cc2ccccc2N1c1ncnc2nc[nH]c12 (stereo unspecified) | 23.1µM* | ? | nt | 1.7% | -10.8 | 1.3%
CC1(C(=O)NS(=O)(=O)C2CC2)CCCN(C(=O)COCc2ccccc2)C1 (stereo unspecified) | 2.31µM* | 6.51µM* | 0.6% | ? | -14.7 | -1.7%
CN1CCc2nc3sc(C(=O)Nc4ccccc4OC(F)(F)F)c(N)c3cc2C1 | ? | ? | 0.3% | nt | nt | nt
CC(C)(C)c1ccc(Oc2nc3ccccn3c(=O)c2/C=C(\C#N)c2nc3ccccc3[nH]2)cc1 | -2.7% | 1.5% | -13.4% | nt | nt | nt
Cc1ccc(-n2cc(CN3CCC(CO)(Cc4cccc(C(F)(F)F)c4)CC3)cn2)cc1 | 20.6µM* | 9.2µM* | ? | 18.4µM* | -112.1* | 23.1µM*
COc1cc(C(=O)Nc2ccccn2)cc(OC)c1OC | -7.7% | -1.3% | 0.0% | 7.9% | -19.2 | 21.1%
CC(C#N)(NC(=O)CSc1ccc(O)cc1)C1CC1 (stereo unspecified) | nt | nt | -32.0% | nt | nt | nt
O=C(/C=C/c1ccco1)NC(=S)Nc1nc(-c2ccc3ccccc3c2)cs1 | 4.11µM* | 3.26µM* | ? | ? | -5.2 | ?
COc1ccccc1NC(=O)Nc1nc(C(N)C(C)C)cs1 (stereo unspecified) | 20.6µM* | ? | 3.7% | ? | -26.8 | ?
CCOc1ccc(S(=O)(=O)N2CCC(c3ccncc3)CC2)cc1 | ? | 11.6µM* | -25.7% | nt | nt | nt
Cc1ccc(S(=O)(=O)N2CCC3(CC2)N=C(c2cccs2)C(=O)N3)cc1 | nt | nt | -2.7% | nt | nt | nt
C=CCNC(=S)Nc1ccc(C)c(S(=O)(=O)N2CCCCC2)c1 | -10.0% | -23.9% | -20.5% | 0.9% | -0.4 | 0.0%
CCCCn1c(=O)c2c(nc(Br)n2Cc2ccccc2)n(C)c1=O | nt | nt | 6.4% | nt | nt | nt
CCCCN1CC[C@H]2C=CC[C@@H](C(=O)Nc3ccccc3)[C@H]2C1=O | -4.8% | ? | -3.0% | -1.6% | 29.6 | 17.2%
CC(C)(C(=O)N1CCc2[nH]nc(-c3ccc(F)c(F)c3)c2C1)n1cccc1 | nt | nt | 58.9% | nt | nt | nt
O=C(NCCc1c[nH]c2ccccc12)c1ccc([N+](=O)[O-])o1 | 23.1µM* | 14.6µM* | 1.2% | ? | -87.3* | ?
Nc1ccc(-c2nc3ccccc3[nH]2)cc1 | -19.7% | -5.4% | 5.6% | 0.6% | -4.7 | 2.4%
O=[N+]([O-])c1cccc(/C=N/n2cnnc2)c1O | -14.8% | 3.5% | 8.6% | 12.7% | 22.1 | 4.9%
